Assay [1] can be described thus: kinase inhibitors against Plasmodium liver-stage infection, cell-based, known kinase inhibitor set, luminescence, hepatoma host viability (AID 624392).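 Note: infected cells incubated roughly two days before readout.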 Conditions: Plasmodium liver stage in hepatoma cells, luciferase luminescence, concentration not given here; liver cell % of control: measured here: host liver cell viability; parasite % of control: stronger effect = lower value.

Assay [2] can be described thus: modulators of glucocorticoid suppression of NF-kB, cell-based, luciferase, IL-1B stimulus, dexamethasone (AID 624486).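 For percent of negative control (+Dex): 100% = mean signal of vehicle control wells on the plate.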 The settings on record: NF-kB luciferase reporter, IL-1B + dexamethasone, luminescence; percent of negative control (+Dex): actives lie on both sides, concentration not given here; z-score: measured here: IL-1B alone, no Dex. A general note: In a reporter assay the amount or activity of a reporter protein is the signal.

Assay [3] in a line: kinase inhibitors altering Pseudomonas killing of worms, whole organism (AID 651566).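 Note: tested at 14 µM; sign flipped so higher z means a lower ratio.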 Conditions: C. elegans killed by P. aeruginosa, survival ratio.
Assay [4] in a line: activators of macrophage pro-inflammatory response, cell-based, murine, luminescence (AID 652131). The settings on record: murine macrophage pro-inflammatory reporter, stronger effect = higher value.
In assay [5] the target is Cellular tumor antigen p53 (Homo sapiens) (UniProt P04637). The experiment in a line: kinase inhibitors altering GFP-p53 stability in HPV16-positive cells, imaging, known kinase inhibitor set, EGFP/DsRed ratio (AID 1053116).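 Note: cells exposed to compounds for 24 h at 37 °C before reading.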 The settings on record: stronger effect = higher value; EGFP object count: measured here: GFP-p53 positive objects count.
Assay [6] in a line: IRF3 reporter activation in THP-1 macrophages, cell-based, PMA-stimulated THP-1, luminescence (AID 1053176). Conditions: PMA-differentiated THP-1, IRF3 reporter luminescence; stronger effect = higher value.
The nature of assay [7]: survival rescue of mitochondrial mutant cells in low glucose, primary screen, MELAS cybrids, Rieske KO mouse fibroblasts, CellTiter-Glo (AID 1508586;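 active = mean z-score across replicates of 1.96 or higher in either the MELAS or the Rieske mutant cell line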;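 note: z relative to plate mean and SD of compound and empty wells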). (In general: ATP-based viability assays read luminescence as a measure of living cells.)
The mark [8] stands for this setting: MELAS cybrid survival, CellTiter-Glo 48 h, stronger effect = higher value.
The mark [9] stands for this setting: Rieske KO mouse fibroblast survival, CellTiter-Glo 72 h.

Calls of active or inactive are those of the source. Unless noted, the rule behind the calls is not given here.

Sequence of Cellular tumor antigen p53 (Homo sapiens) (P04637 whole entry, looked up): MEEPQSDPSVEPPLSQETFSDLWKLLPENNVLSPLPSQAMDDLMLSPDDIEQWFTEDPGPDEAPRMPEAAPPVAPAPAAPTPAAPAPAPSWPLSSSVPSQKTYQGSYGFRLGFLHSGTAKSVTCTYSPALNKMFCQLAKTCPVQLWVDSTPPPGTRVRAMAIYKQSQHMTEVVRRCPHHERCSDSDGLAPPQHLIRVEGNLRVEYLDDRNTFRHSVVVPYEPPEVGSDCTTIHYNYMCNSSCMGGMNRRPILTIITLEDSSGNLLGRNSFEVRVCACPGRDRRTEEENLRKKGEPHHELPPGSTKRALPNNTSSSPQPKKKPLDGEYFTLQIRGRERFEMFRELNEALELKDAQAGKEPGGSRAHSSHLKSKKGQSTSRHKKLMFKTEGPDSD

`Cc1nnc(-c2ccc(C)c(-c3ccc(C(=O)NCc4ccc(Cl)cc4)cc3)c2)o1` gave a liver cell % of control in assay [1] of 161%. For the same compound, the parasite % of control in assay [1] is 31.3% (inactive). Also, the percent of negative control (+Dex) in assay [2] was 106% (inactive). Besides, the z-score in assay [2] is 1.07; in assay [3] it was 0.9 (inactive); in assay [4] it was -0.451 (inactive); in assay [7] (setting [8]) it was -0.978 (inactive); in assay [7] (setting [9]), -0.533. Besides, in assay [5], the EGFP object count worked out at 2. Besides, in assay [5], the EGFP/DsRed ratio is 0.079 (inactive). Also, in assay [6], the fraction signal was -0.0105 (inactive).
With `COC(=O)Nc1nc2ccc(Oc3cccc(NC(=O)Nc4cc(C(F)(F)F)ccc4F)c3)cc2[nH]1`, the liver cell % of control in assay [1] stood at 103%. Also, the parasite % of control in assay [1] was 148% (inactive). Moreover, the percent of negative control (+Dex) in assay [2] was 104% (inactive). Also, the z-score in assay [2] is 2.25; in assay [3], 1.03 (inactive); in assay [4], 4.52 (inactive); in assay [7] (setting [8]), -0.76 (inactive); in assay [7] (setting [9]), 0.691. Besides, the EGFP object count in assay [5] came to 4. The EGFP/DsRed ratio in assay [5] was 0.18 (inactive). For the same compound, in assay [6], the fraction signal was -0.0045 (inactive).
With `NS(=O)(=O)c1ccc(N=Nc2c(O)[nH]c3ccc(-c4cnco4)cc23)cc1`, the liver cell % of control in assay [1] worked out at 87.3%. Moreover, the parasite % of control in assay [1] was 140% (inactive). The percent of negative control (+Dex) in assay [2] was 104% (inactive). Moreover, the z-score is 0.22 in assay [2]; -0.29 (inactive) in assay [3]; 3.29 (inactive) in assay [4]; 0.293 (inactive) in assay [7] (setting [8]); -0.0502 in assay [7] (setting [9]). The EGFP object count in assay [5] amounted to 10. The EGFP/DsRed ratio in assay [5] is 0.401 (inactive). Moreover, in assay [6], the fraction signal is 0.0025 (inactive).
In turn, `COC(=O)Nc1nc2ccc(Oc3ccc(NC(=O)Nc4cccc(Cl)c4)cc3)cc2[nH]1` yielded a liver cell % of control in assay [1] of 81.3%. The parasite % of control in assay [1] was 298% (inactive). Moreover, the percent of negative control (+Dex) in assay [2] was 122% (inactive). The z-score is 1.3 in assay [2]; 1.51 (inactive) in assay [3]; 0.651 (inactive) in assay [4]; -0.179 (inactive) in assay [7] (setting [8]); -0.521 in assay [7] (setting [9]). The EGFP object count in assay [5] was determined as 79.5. Moreover, in assay [5], the EGFP/DsRed ratio was 1.2 (inactive). Also, the fraction signal in assay [6] was -0.0045 (inactive).
In assay [1], `N#Cc1ccc2c(-c3ccnc(NC4CC4)n3)c(-c3ccc(F)cc3)nn2c1` returned a liver cell % of control of 122%. For the same compound, the parasite % of control in assay [1] was 87.3% (inactive). Further, in assay [2], the percent of negative control (+Dex) was 106% (inactive). The z-score in assay [2] is 0.525; in assay [3], -0.52 (inactive); in assay [4], 2.06 (inactive); in assay [7] (setting [8]), -0.69 (inactive); in assay [7] (setting [9]) it was -0.125. Moreover, the EGFP object count in assay [5] is 0.5. Moreover, the EGFP/DsRed ratio in assay [5] was 0.00284 (inactive). Further, the fraction signal in assay [6] was 0 (inactive).
As to `CS(=O)(=O)CCNCc1ccc(-c2ccc3ncnc(Nc4ccc(OCc5cccc(C(F)(F)F)c5)cc4)c3c2)o1`, in assay [1], the liver cell % of control is 91.4%. In assay [1], the parasite % of control is 126% (inactive). The percent of negative control (+Dex) in assay [2] was 85% (inactive). Moreover, the z-score in assay [2] was -0.68; in assay [3] it was -0.1 (inactive); in assay [4] it was 0.289 (inactive); in assay [7] (setting [8]) it was 0.798 (inactive); in assay [7] (setting [9]), -0.393. For the same compound, the EGFP object count in assay [5] was determined as 4.5. Also, in assay [5], the EGFP/DsRed ratio is 0.109 (inactive). In assay [6], the fraction signal was 0.018 (inactive).
Compound `NS(=O)(=O)c1cccc(NC2CC(c3ccc(F)cc3)NN2)c1` (stereo unspecified) displayed a liver cell % of control in assay [1] of 86.1%. Besides, the parasite % of control in assay [1] was 117% (inactive). Further, the percent of negative control (+Dex) in assay [2] was 92.5% (inactive). In addition, the z-score was 0.55 in assay [2]; 0.39 (inactive) in assay [3]; 4.5 (inactive) in assay [4]; 1.38 (inactive) in assay [7] (setting [8]); -0.322 in assay [7] (setting [9]). In addition, the EGFP object count in assay [5] amounted to 7.5. Besides, in assay [5], the EGFP/DsRed ratio is 0.474 (inactive). Moreover, the fraction signal in assay [6] was -0.0055 (inactive).
In turn, `COc1cccc(/C=N/Nc2ncnc3c2cnn3-c2cccc(OC)c2)c1` registered a liver cell % of control in assay [1] of 96.7%. For the same compound, in assay [1], the parasite % of control is 107% (inactive). The percent of negative control (+Dex) in assay [2] was 91.5% (inactive). For the same compound, the z-score in assay [2] was -0.3; in assay [3], -0.385 (inactive); in assay [4], 0.307 (inactive); in assay [7] (setting [8]) it was 0.209 (inactive); in assay [7] (setting [9]), -0.582. In addition, in assay [5], the EGFP object count was 9. Also, the EGFP/DsRed ratio in assay [5] is 0.222 (inactive). In addition, the fraction signal in assay [6] is 0.0045 (inactive).
Compound `COC(=O)Nc1nc2ccc(Oc3ccc(NC(=O)Nc4cccc(Br)c4)cc3)cc2[nH]1` had a liver cell % of control in assay [1] of 77.3%. In addition, the parasite % of control in assay [1] is 247% (inactive). In addition, the percent of negative control (+Dex) in assay [2] is 104% (inactive). In addition, the z-score in assay [2] is 0.65; in assay [3], -0.435 (inactive); in assay [4], 0.412 (inactive); in assay [7] (setting [8]), 0.278 (inactive); in assay [7] (setting [9]), -0.0385. Moreover, the EGFP object count in assay [5] amounted to 6.5. For the same compound, in assay [5], the EGFP/DsRed ratio is 0.0884 (inactive). Further, the fraction signal in assay [6] is -0.001 (inactive).
The compound `CCN(CC)Cc1ccc(Nc2nccc(-c3cnn4ncccc34)n2)cc1` had a liver cell % of control in assay [1] of 52.3%. Moreover, the parasite % of control in assay [1] was 12.5% (active). In addition, the percent of negative control (+Dex) in assay [2] is 3% (active). Also, the z-score in assay [2] is -9.2; in assay [3], -0.59 (inactive); in assay [4], -2.04 (inactive); in assay [7] (setting [8]), 0.539 (inactive); in assay [7] (setting [9]), 1.65. The EGFP object count in assay [5] amounted to 3. In addition, the EGFP/DsRed ratio in assay [5] is 0.0517 (inactive). Further, in assay [6], the fraction signal was 0.0075 (inactive).
In turn, `CCn1c(-c2nonc2N)nc2cncc(C(=O)N3CC[C@H](N)C3)c21` yielded a liver cell % of control in assay [1] of 108%. Also, the parasite % of control in assay [1] was 146% (inactive). Moreover, the percent of negative control (+Dex) in assay [2] is 76.5% (inactive). For the same compound, the z-score in assay [2] is -2.08; in assay [3], -0.435 (inactive); in assay [4], 1.55 (inactive); in assay [7] (setting [8]), -0.752 (inactive); in assay [7] (setting [9]) it was -0.175. Also, the EGFP object count in assay [5] is 4. Besides, the EGFP/DsRed ratio in assay [5] is 0.0807 (inactive). Besides, the fraction signal in assay [6] was -0.0035 (inactive).
In assay [1], `Nc1nc(-c2cccc(Cl)c2)c(-c2ccc3ncccc3n2)s1` yielded a liver cell % of control of 156%. In addition, in assay [1], the parasite % of control was 115% (inactive). Also, the percent of negative control (+Dex) in assay [2] was 103% (inactive). For the same compound, the z-score is 0.42 in assay [2]; -1.02 (inactive) in assay [3]; -0.477 (inactive) in assay [4]; 0.115 (inactive) in assay [7] (setting [8]); -0.0691 in assay [7] (setting [9]). In addition, the EGFP object count in assay [5] came to 2.5. The EGFP/DsRed ratio in assay [5] was 0.0471 (inactive). The fraction signal in assay [6] was -0.0045 (inactive).
In the case of `Nc1c(C(=O)c2ccc(C#CCN3CCOCC3)cc2)cnn1-c1ccc(F)cc1`, in assay [1], the liver cell % of control is 110% and the parasite % of control is 75.7% (inactive). Moreover, in assay [2], the percent of negative control (+Dex) is 106% (inactive) and the z-score was 1.64. For the same compound, in assay [5], the EGFP object count stood at 4.5 and the EGFP/DsRed ratio is 0.119 (inactive). The fraction signal in assay [6] was 0.01 (inactive).
For the compound `Cc1ccccc1-n1ncc(C(=O)c2ccccc2)c1N`, in assay [1], the liver cell % of control was found to be 104% and the parasite % of control was 52.3% (inactive). Further, in assay [2], the percent of negative control (+Dex) was 120% (inactive) and the z-score is 1.31. Moreover, in assay [5], the EGFP object count worked out at 5 and the EGFP/DsRed ratio is 0.225 (inactive). Moreover, the fraction signal in assay [6] was -0.0005 (inactive).

The values are drawn from PubChem BioAssay.
